Compounds with a hit are over-represented: about 2.3% of the library has one in this group of screens.
POLK inh: DNA polymerase kappa (human) inhibition | Potency, µM (top dose mostly 107 µM), for inactives: at the top dose activity, negative = inhibition, hits mostly inhibitors | purified Pol kappa, fluorescent DNA synthesis assay, 10 min | AID 588579 | hit rate 0.53% among 400,000; also: potency is read from the fitted curve at half-maximal effect; % is scaled to controls: 0 for no effect and ±100 for the full control effect
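10 nM Pol kappa preincubated 15 min at room temperature with compounds, then reaction started with substrate at 50 nM final. Fluorescence read kinetically at 0 and 10 min; buffer-only wells served as negative control.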
POLI inh: DNA polymerase iota (human) inhibition; hit rate 1% among 390,000; Pol iota fluorescent replication assay, 10 min; Q9UNA4; Potency, µM (series often up to 115 µM), without a hit: at the top dose activity, negative = inhibition, actives largely listed as inhibitors; also: potency is read from the fitted curve at half-maximal effect
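Fluorescent replication assay read twice, at 0 min and 10 min after adding 50 nM (final) substrate. Enzyme (10 nM) and compounds were first incubated 15 min at room temperature; enzyme-free buffer wells were negative controls.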
Pol beta inh: inhibitors of human DNA polymerase beta | P06746 | Pol beta primer extension/strand displacement, fluorescence kinetic | Potency, µM (highest dose often 114 µM), for the others: at the highest dose activity change, negative = inhibition, hits mostly inhibitors | hit rate 1.3% among 340,000; also: potency is read from the fitted curve at half-maximal effect; % is scaled to controls: 0 for no effect and ±100 for the full control effect
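Values derive from four-parameter Hill fits of normalized kinetic data: reads at 0 and 10 min following addition of 50 nM substrate to 10 nM Pol beta preincubated 15 min with compound.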
Pol eta inh-1: inhibitors of human DNA polymerase eta | Potency, µM (doses to about 114 µM), for inactives: top-dose activity change, negative = inhibition, actives largely listed as inhibitors | Q9Y253 | recombinant Pol eta, fluorescent DNA replication assay | hit rate 1.2% among 390,000; also: potency is read from the fitted curve at half-maximal effect; % is scaled to controls: 0 for no effect and ±100 for the full control effect
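Fluorescent replication assay: 50 nM final substrate added after a 15 min room-temperature compound preincubation with 10 nM enzyme. Signal taken at 0 min and again at 10 min.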
WRN helicase inh: inhibitors of human WRN helicase; WRN helicase unwinding, fluorescent forked duplex, kinetic; hit rate 0.46% among 360,000; Q14191; Potency, µM (highest dose often 114 µM), inactives show at the top dose activity change, negative = inhibition, hits mostly inhibitors; also: potency is read from the fitted curve at half-maximal effect; % is scaled to controls: 0 for no effect and ±100 for the full control effect; nearly all actives have a fitted effect of over 55% in size
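Kinetic fluorescence helicase assay: unwinding of a quenched forked DNA duplex (100 nM final) with 2 mM ATP final raises red fluorescence (525/598 nm). Compounds sat 15 min at room temperature with 20 nM WRN beforehand.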
GALK inh confirm: galactokinase (human) inhibition, confirmation | shares compounds with Pol eta inh-1 | purified GALK, Kinase-Glo ATP depletion luminescence | Potency, µM (titrated, usually from 115 µM), for inactives: top-dose activity, negative = inhibition, hits mostly inhibitors | hit rate 70% among 150 | AID 2015
GALK redox cs: generates H2O2 by redox cycling, flagging GALK artifacts; shares compounds with Pol eta inh-1; Phenol red-HRP H2O2 redox cycling, absorbance 600 nm; Potency, µM (top dose mostly 115 µM), for the others: at the highest dose activity change, negative = H2O2 signal, actives largely listed as inhibitors; hit rate 40% among 150
HEK293 viability: HEK-293 cytotoxicity, GALK inhibitor secondary. shares compounds with Pol eta inh-1. Potency, µM (titrated, usually from 46.1 µM), for the others: top-dose activity change, negative = cytotoxicity, usual class: inhibitors. hit rate 10% among 170. HEK-293 viability, ATP luminescence (CellTiter-Glo), 24/48 h. AID 2547; also: potency is read from the fitted curve at half-maximal effect; % is scaled to controls: 0 for no effect and ±100 for the full control effect
Pol eta inh-2: Pol eta (human) inhibition, cherry-pick confirmation | Pol eta primer extension, TAMRA/BHQ fluorescence, 10 min | Potency, µM, most hits filed as inhibitors | shares compounds with Pol eta inh-1 | hit rate 64% among 2,600; also: potency is read from the fitted curve at half-maximal effect
* = called active by the depositor; ? = inconclusive; . = not tested or not shown; [ ] = remark or other dose. Calls follow the shape of the dose curve; as a rule, active = well fitted curve in the direction sought with a large enough effect; inconclusive = small, poorly fitted or top-dose-only effect, or another doubt; inactive = no such curve, though single readings can be large; an effect the other way counts as inactive or inconclusive.

SMILES	POLK inh	POLI inh	Pol beta inh	Pol eta inh-1	WRN helicase inh	Pol eta inh-2	others
COc1ccc(OC)c(CNC(=O)c2cc3c(-c4ccc(OC)c(OC)c4)nn(C)c3s2)c1	-11%	15%	-17%	-18%	.	.
Nc1cccc2[nH]cnc12	-12%	16%	.	.	.	.
COc1ccc(-c2cc(C(=O)Nc3cnn(Cc4ccc(F)cc4)c3)no2)cc1OC	-24%	7%	-27%	-11%	.	.
Cn1c(=O)oc2cc(S(=O)(=O)NCCC(=O)Nc3ccc(F)c(Cl)c3)ccc21	79µM*	79µM*	?	32µM*	.	43*
CC(C)(C)c1ccc2c(c1)OC(C(=O)N/N=C\c1ccc(-c3cccc(C(=O)O)c3)o1)CO2 (centres undefined)	?	?	-37%	11µM*	-14%[11.6 µM]	17*
CC1CCN(CCCCOc2ccc([N+](=O)[O-])cc2)CC1	0%	171%	14%	-17%	0%	.
Cc1ccc(-c2ccc(CCC(=O)O)n2Cc2ccco2)cc1	-28%	?	?	22µM*	?	?
C=CCc1cccc2cc(C(=O)Nc3ccccc3C(=O)O)c(=O)oc12	-40%	?	?	45µM*	?	?
Cc1nc(Nc2nc(-c3ccccc3)cc(=O)[nH]2)nc2ccccc12	-15%	64%	.	?	-34%	?
N[C@@H](C(=O)O)[C@@H](CC(=O)O)c1ccc(Cl)cc1	8%[19.4 µM]	.	.	.	.	.
COc1cc(/C=C/c2ccnc3ccccc23)ccc1N(C)C	4%	0%	.	.	.	.
COc1cc(/C=N/NC(=O)c2cc(-c3c(C)nn(-c4ccccc4)c3C)n[nH]2)ccc1O	?	3.2µM*	?	20µM*	?	54*
O=C(O)C1CC=CCC1C(=O)N1CCc2ccccc21 (centres undefined)	?	0%	20µM*	?	-11%[57.1 µM]	?
N#C/C(=C\c1coc2ccc(O)cc2c1=O)C(=O)Nc1nc2ccccc2s1	2.8µM*	?	?	3.5µM*	56µM*	.	GALK inh confirm=33µM*;GALK redox cs=-1%;HEK293 viability=?
O=C(C[n+]1c(Cl)ccc2ccccc21)c1ccc2ccccc2c1	-15%	10%	.	.	.	.
O=C(/C=C/c1ccccc1Cl)Nc1nc(-c2cccs2)ns1	-3%	32%	18%	-18%	.	.
O=C(COc1ccc(/C=N/NC(=O)c2ccncc2)cc1)Nc1cccc([N+](=O)[O-])c1	-4%	?	-8%	10%	-3%	.
Cc1cc(-c2ccc(C)c(S(=O)(=O)Nc3cccc(C#N)c3)c2)on1	-19%	7%	-3%	-11%	.	.
COc1ccc(-n2c(C)cc(/C=C/c3nc(O)c([N+](=O)[O-])c(=O)[nH]3)c2C)cc1	50µM*	?	-5%	20µM*	-16%[57.1 µM]	?
CCOC(=O)CSc1nc2sc(C)c(C)c2c(=O)n1C	-10%	-2%	-19%	-17%	12%	.
